# Sm TGR inh – inhibitors of Schistosoma mansoni thioredoxin glutathione reductase. 3% of 360,000 active. AID 485364. Potency, µM (series often up to 114 µM), inactives show at the top dose activity change, negative = inhibition, most hits filed as inhibitors. Q962Y6. purified TGR, DTNB reduction, TNB absorbance 405 nm; further: on the % scale 0 is the no-effect control and ±100 the full control effect; nearly all actives have a fitted effect of over 60% in size
#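 Kinetic colorimetric format: TGR-catalysed, NADPH-driven DTNB reduction monitored via TNB absorbance. Enzyme dispensed at 20 nM; compound exposure 15 min at room temperature before reaction start.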
# Pf growth 48h – inhibits P. falciparum growth in the first generation, 48 h; P. falciparum luciferase growth in erythrocytes, 48 h; AID 504832; Potency, µM (highest dose often 28.7 µM), without a hit: top-dose activity change, negative = inhibition, hits mostly inhibitors; 5.9% of 310,000 active; further: on the % scale 0 is the no-effect control and ±100 the full control effect
#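 Parasite viability was followed by luminescence of a genomically integrated firefly luciferase. Cultures held 0.1% parasitemia at 2% hematocrit (final), incubated under 5% CO2 at 37 C.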
# Pf growth 96h – inhibits malaria parasite growth, 96 h; 6.9% of 320,000 active; P. falciparum luciferase reporter growth, 96 h; Potency, µM (top dose mostly 28.7 µM), for the others: at the highest dose activity change, negative = inhibition, most hits filed as inhibitors; further: on the % scale 0 is the no-effect control and ±100 the full control effect
#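 Infected RBCs, 2% Hct / 0.05% parasitemia final; luciferase-reporter P. falciparum; cpd 96 h, 37 C, 5% CO2; luciferase detection reagent; luminescence.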
# NS1 inh – blocks influenza NS1 protein function; AID 2326; 0.4% of 270,000 active; Potency, µM (highest dose often 46.1 µM), for inactives: top-dose activity, positive = more growth; calls by dose curve; further: actives are rising curves; nearly all actives have a fitted effect of over 50% in size
#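 Read-out: OD600 growth recovery of NS1-expressing budding yeast. Cells grown overnight at 30C in -URA glucose medium, washed, resuspended and diluted 1:100 in 2% galactose assay medium, pH 6.0. Same strain lacking NS1 served as positive control.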
# AMA1 RON2 block – inhibitors of Plasmodium falciparum AMA1-RON2 interaction; Potency, µM (series often up to 58.2 µM), for inactives: at the highest dose activity change, negative = inhibition, most hits filed as inhibitors; AlphaScreen AMA1-biotinylated RON2 peptide binding; 0.2% of 360,000 active; AID 720542;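 further: 0% = vehicle wells and -100% = peptide control; nearly all actives have a fitted effect of over 45% in size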
#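 AMA1 (3D7) with his tag at 25 nM final met compounds first, then biotinylated RON2 peptide at 25 nM; detection used donor plus acceptor beads, 10 µg/mL apiece, read by AlphaScreen after 30 min at room temperature.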
# An asterisk follows results filed as active; ? = inconclusive; nt = not tested or not shown; [ ] = dose if it differs, or a comment. Most compounds without a hit are left out; they make up all but 11% or so of the library. Unless noted, the call rests on the fitted dose curve; in most records, active means well fitted curve in the direction sought with a large enough effect; inconclusive means small, poorly fitted or top-dose-only effect, or another doubt; inactive means no such curve, though single readings can be large; an effect the other way counts as inactive or inconclusive. Potency means the concentration at half of the fitted maximal effect.
SMILES,Sm TGR inh,Pf growth 48h,Pf growth 96h,NS1 inh,AMA1 RON2 block
O=C(Cn1c(=O)nc(-c2ccccc2)c2ccccc21)NCc1ccccc1Cl,-2%,nt,nt,nt,nt
COc1ccc(C(=O)NC(=S)NCc2ccccc2)cc1,5µM*,21%,28%,11%,-13%
CN(CCOc1cccc2ccccc12)Cc1ccccc1,1%,-11%,4.1µM*,2%,?
Cc1ccc(C(CNS(=O)(=O)c2ccc(F)cc2C)N2CCN(C)CC2)cc1 (centres undefined),-18%,?,-22%,nt,15%
Cc1ccc2[nH]c(=O)c3cc(C(=O)N(CCCOC(C)C)Cc4ccco4)sc3c2c1,-21%,nt,5.9µM*,3%,-7%
CC(OC(=O)c1cc(O)c2ccccc2c1O)C(=O)Nc1ccc(C(N)=O)cc1 (centres undefined),22µM*,?,12µM*,nt,-17%
OC(CNC1CCCC1)COc1ccc(Cl)cc1 (centres undefined),-18%,15µM*,-53%,-6%,-2%
CN(CC(=O)Nc1ccccc1C(F)(F)F)CC(=O)N1CCCCCC1,-24%,-14%,3%,nt,37%
CCCC(=O)Nc1ccc(NC(=O)c2cc3ccccc3o2)c(OC)c1,0%,45%,-21%,20%,-11%
CCOC(=O)C1(CCOC)CCCCC1=O (centres undefined),nt,nt,nt,nt,3%
CN(C)/C=C/C(=O)c1cc(F)cc(C(F)(F)F)c1,nt,-1%,10%,-3%,7%
NC(=O)NC(=O)C(c1ccccc1)N1CCN(S(=O)(=O)c2ccc(Br)s2)CC1 (centres undefined),-21%,?,?,nt,-3%
N#C/C(=C\c1ccc(Sc2ccc(Cl)cc2)o1)c1nc2ccccc2[nH]1,-16%,0.19µM*,-12%,-38%,56%
S=C(NCCc1ccccc1)Nc1nccs1,2.2µM*,-26%,?,nt,73%
COc1cc(Cl)c(C)cc1NC(=O)c1ccc(NS(=O)(=O)c2ccc(F)c(F)c2)cc1,2%,?,?,9%,-6%
O=C(Nc1nc(-c2ccc(S(=O)(=O)N3CCCC3)cc2)cs1)C1COc2ccccc2O1 (centres undefined),5%,9.3µM*,-7%,7.9µM*,-3%
CCOC(=O)N1CCN(C(=O)c2cc3c(s2)-c2ccccc2OC3)CC1,-3%,0%,8.3µM*,-21%,18%
CCN1CCN(CC(=O)c2ccc(OC)cc2)CC1,45%,0%,28%,nt,-1%
CCn1c2ccccc2c2cc(/C=N/n3cnnc3)ccc21,18%[11.4 µM],nt,-16%,-107%,-7%
CCOC1(OCC)OC(c2ccccc2)=C(C#N)C(C=Cc2ccccc2)C1(OCC)OCC (centres undefined),nt,nt,nt,nt,-3%
CCOc1ccc(CCN2C(=O)C(=O)N([C@H](CCCN(C)Cc3ccccc3)CNCc3ccccc3)C[C@@H]2C(C)C)cc1,0%,9.3µM*,3.7µM*,3%,nt
CC1CCCCN1c1nnc(NC(=O)Nc2ccccc2F)s1 (centres undefined),0%,nt,nt,nt,nt
CCOC(=O)c1cnc2ccc(OCC)cc2c1N1CCN(c2ccccc2)CC1,-20%,?,nt,-16%,?
O=S(=O)(CCNCCc1ccccc1)NC1CCCCC1,nt,nt,nt,nt,-6%
CC(C)(O)C#Cc1ccc(CNC[C@H]2O[C@@H](n3cnc(C(N)=O)n3)[C@H](O)[C@@H]2O)s1,nt,nt,nt,nt,8%
SMILES,Sm TGR inh,Pf growth 48h,Pf growth 96h,NS1 inh,AMA1 RON2 block
COc1ccccc1N(C)S(=O)(=O)c1ccc(C(=O)N(C)Cc2ccc(OC(F)F)cc2)cc1,-8%,12µM*,?,nt,-13%
COc1ccc(C(=O)Nc2ccc3nc(N4CCN(C)CC4)cc(C)c3c2)c(OC)c1,-21%,7.4µM*,30%,-3%,-2%
COc1ccc(OC)c(Cc2nnc(CCC(=O)NCc3nc4ccccc4s3)o2)c1,-8%,0%,7.4µM*,1%,-3%
Oc1ccc(C2CNCc3sccc32)cc1O (centres undefined),35µM*,13µM*,?,4%,-2%
C#CCOCCOCCOCCNc1nc(N2CCN(C(=O)[C@H]([C@@H](C)O)n3cc(CCCCN)nn3)CC2)nc(N2CCN(C(=O)[C@H](CCCCN)n3cc(CC(C)O)nn3)CC2)n1 (some centres undefined),-18%,15%,-10%,nt,2%
COc1ccc(C(=O)Oc2cc(N)n(S(=O)(=O)c3ccc(C)cc3)n2)cc1,-1%,17%,?,12%,-8%
CN(C)c1nc(NCc2ccccc2)nc(SCC(=O)Nc2ccc(Cl)c(Cl)c2)n1,3%,10µM*,12µM*,13%,-4%
Nc1ccc(N=Nc2ccccc2)c2cccnc12,?,50%,14%,10%,20µM*
CCN(CC)c1ccc(NS(=O)(=O)c2cc3[nH]c(=O)c(=O)[nH]c3cc2C)c(C)c1,35µM*,nt,nt,nt,nt
CCNc1ccc(Br)cc(C(=O)/C=C/c2ccc3c(c2)OCO3)c1=O,?,17%,?,14%,-27%
C[C@H](CO)NC(=O)c1[nH]cnc1C(=O)Nc1ccc(CNC(=O)OC(C)(C)C)cc1,nt,nt,nt,nt,52%
COc1cccc(C(=O)NN2C(=O)C3C4C=CC(O4)C3C2=O)c1 (centres undefined),20µM*,nt,29%,-3%,4%
Cc1nn(CCCC(=O)NCCc2ccccc2)c(=O)c2nn(-c3ccccc3)c(C)c12,-7%,-19%,?,-18%,-7%
O=C(c1ccco1)N1CCN(Cc2nc3ccccc3c(=O)n2-c2ccc(F)cc2)CC1,-26%,nt,9.3µM*,2%,4%
Cc1cccc(N(C(=O)c2csnn2)C(C(=O)NC2CCCCC2)c2ccncc2)c1 (centres undefined),-12%,-4%,11%,-6%,?
CC1Oc2ccccc2C=C1/C=N/NC(=O)c1ccccc1 (centres undefined),-6%,2.9µM*,?,-14%,16%
CCCCn1c(=O)n(CC(=O)Nc2c(CC)cccc2CC)c(=O)c2c1nc(CO)n2CCC,10%,16%,?,-6%,12%
CCC(Sc1nc(N)c(NC(=O)c2ccco2)c(=O)[nH]1)C(=O)O (centres undefined),2%,34%,39%,7%,2%
CCOC(=O)C1(Cc2cccc(F)c2)CCN(Cc2ccon2)CC1,18%,10%,?,4%,-1%
O=C(N/N=C/c1ccc([N+](=O)[O-])o1)C1CCCC1,?,?,?,-12%,2%
C=CCOc1c(Br)cc(CNc2ccc(NC(=O)C(C)C)c(OC)c2)cc1OCC,-29%,9.3µM*,?,5%,-5%[11.6 µM]
CCOc1ccc(C(=O)Nc2ccc(N3CCN(S(C)(=O)=O)CC3)cc2)cc1[N+](=O)[O-],nt,-4%,9.3µM*,3%,0%
CN1CCN(S(=O)(=O)c2cccc(C(=O)N(Cc3nnc(-c4ccccc4Cl)o3)C3CC3)c2)CC1,?,?,15µM*,1%,118%
CCCCOc1ccc(-c2nc(SCC(N)=O)n[nH]2)cc1,0%,101%,186%,-2%,-5%
CCCc1ccc(C(O)c2ncc(-c3ccccc3C)[nH]2)cc1 (centres undefined),nt,nt,nt,nt,2%

# Screening results deposited in PubChem BioAssay by National Center for Advancing Translational Sciences (NCATS).
